# Screening data from PubChem.
# TDP1 cell CPT = DT40-hTDP1 cell growth loss with CPT; chicken DT40 Tdp1-/-;hTDP1 cells + 20 nM CPT, ATP luminescence, 48 h; Potency, µM (titrated, usually from 46.2 µM), without a hit: at the top dose activity change, negative = growth inhibition, actives largely listed as inhibitors; 12% of 420,000 active; AID 686979; further: potency means the concentration at half of the fitted maximal effect; nearly all actives have a fitted effect of over 55% in size
#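 Cell growth measured by CellTiter-Glo luminescence after a minimum 48 h, 37 C compound exposure with 20 nM CPT in Tdp1-knockout DT40 cells stably expressing hTDP1, seeded 400/well; qHTS titration format.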
# HT1080-NT tox = kills 2HG-producing HT-1080-NT fibrosarcoma cells | Potency, µM (doses to about 46.1 µM), for the others: top-dose activity, negative = less viability, usual class: cytotoxic | 1.6% of 360,000 active | AID 686970 | HT-1080-NT fibrosarcoma viability, CellTiter-Glo ATP luminescence, 48 h;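 further: NT is the 2HG producing partner of a matched IDH1 knockdown line; potency means the concentration at half of the fitted maximal effect; 0% = DMSO-treated cells and -100% = media-only wells without cells; nearly all actives have a fitted effect of over 55% in size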
#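 Viability by CellTiter-Glo luminescence after 48 h compound exposure at 37C of HT-1080-NT cells (750/well, RPMI, 5% FBS). % activity scaled between DMSO wells and medium-only wells, then curve-fitted and categorized by curve class.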
# IL1B secr inh = blocks inflammasome-driven IL-1 beta release; THP-1 LPS/ATP IL-1B secretion, AlphaLISA, 16 h; hits give low values; activity change, % at 57.5 µM; 4.7% of 360,000 active; AID 743279; in the data active means activity change below about -50%; inconclusive means mostly about -30% to -49%
#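 Secreted IL-1B measured by AlphaLISA bead assay after 16 h compound exposure of THP-1 cells; compounds (final up to 57.5 uM) added 1 h before LPS (250 ng/mL) and ATP (1.25 mM) stimulation; lower signal means less secretion.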
# HT1080 IDH1KD tx = kills HT-1080 cells with IDH1 knockdown; HT-1080 IDH1 knockdown viability, ATP luminescence, 48 h; Potency, µM (doses to about 46.1 µM), for the others: top-dose activity, negative = toxicity, most hits filed as cytotoxic; 2% of 360,000 active;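 further: potency means the concentration at half of the fitted maximal effect; 0% = DMSO wells and -100% = cell-free medium wells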
#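 Assay cells: HT-1080 with IDH1 knockdown, 750 per well, RPMI/5% FBS. Exposure: 48 h at 37 °C following 2 h pre-incubation. Read: CellTiter-Glo luminescence; fitted concentration-response, curve class assigned.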
# DT40 TDP1 no CPT = qHTS for Inhibitors of human tyrosyl-DNA phosphodiesterase 1 (TDP1): qHTS in cells in absence of CPT. 15% of 420,000 active. DT40 Tdp1-/- hTDP1 cells, no CPT, ATP luminescence, 48 h. Potency, µM (series often up to 46.2 µM), for inactives: top-dose activity change, negative = growth inhibition, actives largely listed as inhibitors. AID 686978, 2013; further: potency means the concentration at half of the fitted maximal effect; nearly all actives have a fitted effect of over 55% in size
#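 No-CPT arm: Tdp1-/-;hTDP1 DT40 cells (400/well) plus compounds, incubated ≥48 hr at 37 °C. Readout CellTiter-Glo luminescence.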
# * hit, by the source's call; ? = inconclusive; / = no result given. Sampled rows, rich in hits. Any-hit rate of the full collection: about 19%. Unless noted, the call rests on the fitted dose curve; in most records, active means well fitted curve in the direction sought with a large enough effect; inconclusive means small, poorly fitted or top-dose-only effect, or another doubt; inactive means no such curve, though single readings can be large; an effect the other way counts as inactive or inconclusive. Unless noted, on the % scale 0 is the no-effect control and ±100 the full control effect.
SMILES,TDP1 cell CPT,HT1080-NT tox,IL1B secr inh,HT1080 IDH1KD tx,DT40 TDP1 no CPT
O=c1oc2ccc3ccccc3c2cc1-c1nnc(Nc2ccccc2)s1,-1.2%,/,/,/,?
CCOc1ccccc1N1CCN(CC(O)COC2CCCc3ccccc32)CC1 (stereo unspecified),?,-14.1%,-15.1,1.4%,?
c1ccc(-c2ncnc3ccccc23)cc1,-21.2%,9.9%,0.0,19.1%,-20.6%
Cc1ccc2c(c1)cc1c(=O)n(CC(=O)N3CCCCC3)nc(C)n12,0.6%,/,/,/,?
COc1ccc(C)cc1NC(=O)COC(=O)Cc1c[nH]c2ccccc12,-5.7%,-2.3%,32.0,2.9%,-18.6%
Cc1ccc(-c2ccc(=O)n(CC(=O)NC(C)c3ccccc3)n2)cc1 (stereo unspecified),-28.6%,/,/,/,-5.5%
O=C(N/N=C/c1ccc[nH]1)c1cc(-c2ccc(Cl)cc2)nc2ccccc12,?,?,6.0,?,9.2µM*
Nc1ccccc1SCCS(=O)(=O)c1ccc(Cl)cc1,4.0%,3.4%,-9.4,6.7%,-28.7%
COC(=O)c1cccc(NC(=O)CC2C(=O)NCCN2C(=O)c2ccc(F)cc2F)c1 (stereo unspecified),10.1%,24.1%,24.8,-2.5%,10.1%
NCCSc1nc2ccccc2s1,?,/,/,/,11.2µM*
N#Cc1c(C(F)(F)F)cc(-c2cccs2)nc1SCC(=O)Nc1ccccc1F,-27.9%,/,/,/,?
CCn1c(=NC(=O)C2COc3ccccc3O2)sc2c(OC)ccc(OC)c21 (stereo unspecified),?,?,-22.3,3.7%,14.6µM*
CCCC(=O)OCc1cnc(C)c2oc(=O)c(C(=O)Nc3ccc(F)cc3C)cc12,?,/,/,/,-35.5%
CCn1c(C(=O)N2CCC(C(=O)N3CCN(c4cc(C)ccc4C)CC3)CC2)cc2sccc21,23.1µM*,/,/,/,16.4µM*
O=c1c2[nH]c3ccc(F)cc3c2ncn1CCC1=CCCCC1,-3.1%,14.8%,-10.0,-3.6%,-14.3%
c1ccc(CC[n+]2ccncc2)cc1,-17.4%,/,/,/,-91.6%
O=C(c1cc(COc2ccc(F)cc2Cl)on1)N1CCCCC1c1cccnc1 (stereo unspecified),16.4µM*,-4.9%,?,-9.6%,13µM*
COC(=O)[C@@]12CCCN1[C@H](c1ccc(-c3ccc(Cl)c(Cl)c3)cc1)[C@H]1C(=O)N(C)C(=O)[C@H]12,?,0.0%,-19.9,-18.4%,11.6µM*
CCN(/C(N)=N/c1nc(C)cc(C)n1)c1ccccc1,-30.5%,6.8%,49.9,-12.8%,16.4µM*
CCOc1ccc(CN2C(=O)c3ccccc3Sc3ccc(C(=O)NCCc4ccccc4)cc32)cc1,-28.3%,/,/,/,?
CCC(NS(=O)(=O)c1ccc(C)cc1)C(=O)N1CCOCCOCCOCCOCC1 (stereo unspecified),7.2%,9.3%,9.0,7.0%,-0.7%
Cc1cc2nc3n(c2cc1C)CC1CC(C(=O)NCc2cccc(Br)c2)N(C)C31 (stereo unspecified),-21.1%,9.2%,-6.2,7.2%,-27.5%
CCOc1ccc(N(C)C(=O)CS(=O)(=O)c2cccc3nsnc23)cc1,10.9%,/,/,/,?
Oc1cccc(-c2sc3ccccc3c2-c2ccc(OCCN3CCCCC3)cc2)c1,18.4µM*,20.6µM*,0.0,11.6µM*,11.6µM*
CC(C)C1C(=O)N(Cc2cn(Cc3ccco3)nn2)CCS(=O)(=O)N1Cc1ccc(-c2ccc(Cl)cc2)cc1 (stereo unspecified),9.2µM*,?,-12.8,?,6.51µM*
O=C(C[n+]1ccc(-c2nnc3n2CCCCC3)cc1)c1ccc(Cl)cc1,8.7%,-10.4%,-18.3,-2.0%,-9.9%
CCn1cc(C(=O)NCc2ccc(Cl)cc2)c(=O)c2cc(S(=O)(=O)N3CCOCC3)ccc21,20.6µM*,-10.3%,-1.5,-0.6%,23.1µM*
CCn1c(=O)cc(OCC(=O)N2CCN(c3cccc(Cl)c3)CC2)c2ccccc21,23.1µM*,/,/,/,14.6µM*
